Results published in PubChem BioAssay (NCI).
This is part of a sample that, as a whole, favours compounds with a hit. Of some 83,000 tested, about 20% had one in any assay.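 Assay: single dose, 48 h. Readout: percent growth (0 = no net growth; negative = cell death). Active: <10.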 A number with no mark means an inactive call. Calls of active or inactive are those of the source.

What was measured:
Assay in all cases: NCI-60 one-dose screen, 48 h (100 = growth as untreated, 0 = no growth, -100 = all killed)
Conditions in all cases: 10 µM unless noted
HCT-15 colon = system: HCT-15 colon
HT29 colon = system: HT29 colon
SNB-75 CNS = system: SNB-75 CNS
SNB-19 CNS = system: SNB-19 CNS
U251 CNS = system: U251 CNS
PC-3 prostate = system: PC-3 prostate
SK-MEL-5 melanoma = system: SK-MEL-5 melanoma
UACC-62 melanoma = system: UACC-62 melanoma
LOX IMVI melanoma = system: LOX IMVI melanoma
SK-MEL-28 melanoma = system: SK-MEL-28 melanoma
SK-MEL-2 melanoma = system: SK-MEL-2 melanoma
EKVX NSCLC = system: EKVX NSCLC
SN12C renal = system: SN12C renal
UO-31 renal = system: UO-31 renal
TK-10 renal = system: TK-10 renal
ACHN renal = system: ACHN renal
CAKI-1 renal = system: CAKI-1 renal
A498 renal = system: A498 renal
CCRF-CEM leukemia = system: CCRF-CEM leukemia
MOLT-4 leukemia = system: MOLT-4 leukemia

## CCN(CC)CCOc1nc2c3ccc(Cl)cc3nn2c2ccccc12
HCT-15 colon
  growth: 4.7% (active)
HT29 colon
  growth: 15.2%
SNB-75 CNS
  growth: 33.5%
SNB-19 CNS
  growth: 24.2%
U251 CNS
  growth: 16.4%
PC-3 prostate
  growth: 34.1%
SK-MEL-5 melanoma
  growth: 51.3%
UACC-62 melanoma
  growth: 9.05% (active)
LOX IMVI melanoma
  growth: -47.2% (active)
SK-MEL-28 melanoma
  growth: 44.8%
SK-MEL-2 melanoma
  growth: 72.5%
EKVX NSCLC
  growth: 28.9%
SN12C renal
  growth: 19.9%
UO-31 renal
  growth: -13.2% (active)
TK-10 renal
  growth: 51%
ACHN renal
  growth: 8.93% (active)
CAKI-1 renal
  growth: 16.5%
A498 renal
  growth: -12.2% (active)
CCRF-CEM leukemia
  growth: 30.6%
MOLT-4 leukemia
  growth: 10.9%

## COc1ccc(C(O)c2cc3c(N)c(C(=O)Nc4cccc(Cl)c4)sc3nc2C)cc1 (stereo not given)
HCT-15 colon
  growth: 11.6%
HT29 colon
  growth: 8.32% (active)
SNB-75 CNS
  growth: 31.2%
SNB-19 CNS
  growth: 28.3%
U251 CNS
  growth: 23.6%
PC-3 prostate
  growth: 27.3%
SK-MEL-5 melanoma
  growth: -16.9% (active)
UACC-62 melanoma
  growth: 27.5%
LOX IMVI melanoma
  growth: 30.7%
SK-MEL-28 melanoma
  growth: 65.8%
SK-MEL-2 melanoma
  growth: 53.7%
EKVX NSCLC
  growth: 48.4%
SN12C renal
  growth: 22.2%
UO-31 renal
  growth: 45.4%
TK-10 renal
  growth: 64%
ACHN renal
  growth: 30.3%
CAKI-1 renal
  growth: 24.7%
A498 renal
  growth: 8.34% (active)
CCRF-CEM leukemia
  growth: 8.82% (active)
MOLT-4 leukemia
  growth: 15.4%

## Cc1ncc(C(=O)Nc2ccc(CN3CCN(C)CC3)c(C(F)(F)F)c2)cc1C#Cc1cnc(N)c2ccncc12
HCT-15 colon
  growth: -31.8% (active)
HT29 colon
  growth: -44.8% (active)
SNB-75 CNS
  growth: -67.7% (active)
SNB-19 CNS
  growth: -45.6% (active)
U251 CNS
  growth: -92.7% (active)
PC-3 prostate
  growth: -50.6% (active)
SK-MEL-5 melanoma
  growth: -90.8% (active)
UACC-62 melanoma
  growth: -83.8% (active)
LOX IMVI melanoma
  growth: -93.3% (active)
SK-MEL-28 melanoma
  growth: -81.3% (active)
SK-MEL-2 melanoma
  growth: -55.8% (active)
EKVX NSCLC
  growth: -18.9% (active)
SN12C renal
  growth: -26.8% (active)
UO-31 renal
  growth: -42.2% (active)
TK-10 renal
  growth: -59% (active)
ACHN renal
  growth: -64.3% (active)
CAKI-1 renal
  growth: -56.8% (active)
A498 renal
  growth: -90.2% (active)
CCRF-CEM leukemia
  growth: -23.3% (active)
MOLT-4 leukemia
  growth: -42.5% (active)

## Cc1nn(-c2ccccc2)c(N2CCCCC2)c1/C=N/NC(=O)Cn1c(=O)sc2ccccc21
HCT-15 colon
  growth: 61.3%
HT29 colon
  growth: 57.3%
SNB-75 CNS
  growth: 75%
SNB-19 CNS
  growth: 70.9%
U251 CNS
  growth: 73.4%
PC-3 prostate
  growth: 61.7%
SK-MEL-5 melanoma
  growth: 73.7%
UACC-62 melanoma
  growth: 64.3%
LOX IMVI melanoma
  growth: 60.3%
SK-MEL-28 melanoma
  growth: 114%
SK-MEL-2 melanoma
  growth: 88.9%
EKVX NSCLC
  growth: 74.5%
SN12C renal
  growth: 85%
UO-31 renal
  growth: 48.1%
TK-10 renal
  growth: 88.5%
ACHN renal
  growth: 66.8%
CAKI-1 renal
  growth: 34.7%
A498 renal
  growth: 80.7%
CCRF-CEM leukemia
  growth: 84.7%
MOLT-4 leukemia
  growth: 54.7%

## COc1ccccc1NC(=O)c1ccc(/C=C/C(=O)c2nccn2C)cc1
HCT-15 colon
  growth: -30.3% (active)
HT29 colon
  growth: -52.6% (active)
SNB-75 CNS
  growth: -3.01% (active)
SNB-19 CNS
  growth: -84.3% (active)
U251 CNS
  growth: -74.6% (active)
PC-3 prostate
  growth: -49.4% (active)
SK-MEL-5 melanoma
  growth: -97.1% (active)
UACC-62 melanoma
  growth: -60.6% (active)
LOX IMVI melanoma
  growth: -82.5% (active)
SK-MEL-28 melanoma
  growth: -45.9% (active)
SK-MEL-2 melanoma
  growth: -27.4% (active)
EKVX NSCLC
  growth: -12.2% (active)
SN12C renal
  growth: -80.4% (active)
UO-31 renal
  growth: -94.5% (active)
TK-10 renal
  growth: -45.6% (active)
ACHN renal
  growth: -100% (active)
CAKI-1 renal
  growth: -38.7% (active)
A498 renal
  growth: -39.8% (active)
CCRF-CEM leukemia
  growth: -11.6% (active)
MOLT-4 leukemia
  growth: 0.601% (active)

## CCOC(=O)c1c(NC(=O)CSc2n[nH]c3nc4ccccc4n23)sc(CC)c1C
HCT-15 colon
  growth: 97.9%
HT29 colon
  growth: 109%
SNB-75 CNS
  growth: 95.3%
SNB-19 CNS
  growth: 103%
U251 CNS
  growth: 97.6%
PC-3 prostate
  growth: 61.5%
SK-MEL-5 melanoma
  growth: 98%
UACC-62 melanoma
  growth: 77.9%
LOX IMVI melanoma
  growth: 99%
SK-MEL-28 melanoma
  growth: 113%
SK-MEL-2 melanoma
  growth: 80.6%
EKVX NSCLC
  growth: 91.9%
SN12C renal
  growth: 100%
UO-31 renal
  growth: 73.4%
TK-10 renal
  growth: 130%
ACHN renal
  growth: 96.8%
CAKI-1 renal
  growth: 108%
A498 renal
  growth: 106%
CCRF-CEM leukemia
  growth: 121%
MOLT-4 leukemia
  growth: 79.6%

## O=S(=O)(c1ccccc1)N1CCCN(c2nc(-c3ccccc3)nc3nc(-c4ccccc4)oc23)CC1
HCT-15 colon
  growth: 109%
HT29 colon
  growth: 109%
SNB-75 CNS
  growth: 88.5%
SNB-19 CNS
  growth: 101%
U251 CNS
  growth: 107%
PC-3 prostate
  growth: 105%
SK-MEL-5 melanoma
  growth: 103%
UACC-62 melanoma
  growth: 102%
LOX IMVI melanoma
  growth: 99.9%
SK-MEL-28 melanoma
  growth: 110%
SK-MEL-2 melanoma
  growth: 108%
EKVX NSCLC
  growth: 107%
SN12C renal
  growth: 98.5%
UO-31 renal
  growth: 85.3%
TK-10 renal
  growth: 114%
ACHN renal
  growth: 104%
CAKI-1 renal
  growth: 91.7%
A498 renal
  growth: 96.9%
CCRF-CEM leukemia
  growth: 105%
MOLT-4 leukemia
  growth: 100%

## C=C(c1ccc(C(=O)O)cn1)c1cc2c(cc1C)C(C)(C)CCC2(C)C
HCT-15 colon
  growth: 85.8%
HT29 colon
  growth: 93.8%
SNB-75 CNS
  growth: 94%
SNB-19 CNS
  growth: 99.7%
U251 CNS
  growth: 75.6%
PC-3 prostate
  growth: 71.1%
SK-MEL-5 melanoma
  growth: 70.8%
UACC-62 melanoma
  growth: 94.3%
LOX IMVI melanoma
  growth: 87.3%
SK-MEL-28 melanoma
  growth: 96.8%
SK-MEL-2 melanoma
  growth: 84%
EKVX NSCLC
  growth: 83.9%
SN12C renal
  growth: 95.7%
UO-31 renal
  growth: 81.5%
TK-10 renal
  growth: 131%
ACHN renal
  growth: 91.8%
CAKI-1 renal
  growth: 87.9%
A498 renal
  growth: 80%
CCRF-CEM leukemia
  growth: 83.5%
MOLT-4 leukemia
  growth: 95.7%
